The values that follow come from ChEMBL document CHEMBL3988442, “University of Dundee, Small-Polar-MMV Screening Library” (2021).

Screen size: about 48,000 compounds; about 13,000 (27%) showed an effect of 50% or more. The list shows a part of the results.

For the assay, the system named is Wolbachia pipientis. Nature of the assay: Anti-Wolbachia Cell-Based Screen. The following applies: 5 µM. It is filed as functional. Set-up: scale not given: in the data most compounds retested in dose-response had high values.
Turning to `O=C(O)C(F)(F)F.c1csc(CN2CCC3(CCOCC3COCC3CC3)CC2)n1` (stereo not drawn), the “Percent Effect” value worked out at 99.84%.

Take `O=S1(=O)CCC(CNS(=O)(=O)N2CCc3ccccc3C2)C1` (stereo not drawn): the “Percent Effect” value worked out at 5.684%.

Consider `CCN(CCNC(=O)c1ccccc1Br)C1CC1`, for which the “Percent Effect” value is -1.027%. Then `COc1cc(CN(CCCN(C)C)Cc2ccccn2)cc2c1OCO2.O=C(O)CC(O)(CC(=O)O)C(=O)O`, with 126.3%; and `COc1ccc(NC(=O)CCc2c(C)nc3cc(O)nn3c2C)cn1`, with 3.127%. Then `CNc1cccc(C2CCCN(C(=O)c3coc(C)n3)C2)n1` (stereo not drawn), with 115.1%; and `Cc1ccc(C(=O)NS(=O)(=O)c2ccc3c(c2)OCCCO3)o1`, with -8.261%. In the case of `O=C(NCc1ccco1)c1cccc(CN2CCCC2CO)c1` (stereo not drawn), the “Percent Effect” value turned out to be -23.86%. Then `NC(=O)COc1ccc(CN2CCC(O)(CN3CCCCC3)C2)cc1Cl` (stereo not drawn), with -2.336%; and `CC(C(=O)N1CCCCC1)n1nc(-c2cccs2)cc(N)c1=O` (stereo not drawn), with 96.7%; and `N[C@H]1CN(S(=O)(=O)N2CCCCCC2)C[C@@H]1c1ccccc1`, with 3.796%.

Take `C[C@@H]1CN(S(=O)(=O)c2ccc(F)cc2Cl)C[C@]1(C)O`: the “Percent Effect” value was 2.252%. Regarding `CO[C@@H]1CC[C@H]2[C@H]1OCCN2CCOCc1ccccc1.O=C(O)C(F)(F)F`, the “Percent Effect” value was found to be 11.38%. As for `O=C(C1CCN(Cc2nc(-c3ccco3)no2)CC1)N1CCCC1`, the figure is 109.9%. As for `CNC(=O)CN1CCN(C(=O)Nc2ccc(C)s2)CC1`, the “Percent Effect” value is listed as -4.084%.

In the case of `COC(=O)C(C)(C)NC(=O)C1CC(=O)N(C2CCCC2)C1` (stereo not drawn), the “Percent Effect” value is 4.73%. For `CC1CCN(C(CNC(=O)CCn2cccn2)c2cccs2)CC1` (stereo not drawn), the “Percent Effect” value came out at 3.155%. On to `CN(C)CC1CN(Cc2ccsc2)Cc2nccn2C1.O=C(O)C(F)(F)F.O=C(O)C(F)(F)F` (stereo not drawn), for which the “Percent Effect” value was -11.98%. `CNC(=O)[C@@H]1C[C@H](N)CN1Cc1cc2cc(OC)ccc2nc1O`: the “Percent Effect” value was 8.618%. As for `CC(C)[C@H]1CN(Cc2c[nH]cn2)C[C@@H]1NC(=O)CC1CCC1`, the figure is -5.041%; as for `Cc1cc(CN2CCC(c3cc(Cc4ccccc4)n[nH]3)CC2)[nH]n1`, 25.91%. As for `CCN(CC1CCCO1)S(=O)(=O)c1cc(NC(C)=O)ccc1C` (stereo not drawn), the figure is -4.974%; as for `COC(=O)N1CCCN(C(=O)NC2CCc3ccccc3C2)CC1` (stereo not drawn), -2.418%. For `CCc1ccc(C2CCCCCN2C(=O)CNC(=O)C2CC2)o1` (stereo not drawn), the “Percent Effect” value was -5.222%. Then `NC(=O)CN1CCC(NC(=O)N2CCCC2c2ccsc2)CC1` (stereo not drawn), with -19.01%; and `COc1ccc(Cl)cc1NCC(=O)NCCNc1cnccn1`, with 7.849%; and `CS(=O)(=O)CCN(CC1CCCO1)C1CCCC1` (stereo not drawn), with -6.798%. As for `Cc1cccnc1CN(C)C(C(=O)O)c1ccc(-n2cccn2)cc1` (stereo not drawn), the figure is -2.38%; as for `Cc1cc(C(=O)N2CCc3c(nc(-c4ccncc4)[nH]c3=O)C2)no1`, -7.817%. Then `CCc1ccc(C(=O)N2CCC(O)(CN3CCOCC3)C(C)(C)C2)[nH]1` (stereo not drawn), with -6.859%; and `OC1(CN2CCCC2)CCCN(Cc2c[nH]c(CC3CCCC3)n2)C1` (stereo not drawn), with -7.473%. Regarding `CCCc1ccc(C(=O)N2Cc3c(Cn4ccnc4)nn(C)c3C2)cc1.O=CO`, the “Percent Effect” value was -14.37%. Then `O=C(COc1ccc(Cl)cc1)Nc1cnc(N2CCOCC2)nc1`, with -3.73%; and `COCCC1(CNC(=O)NCC2CCCS2)CCCC1` (stereo not drawn), with -6.803%; and `CN1CCCn2c(nc(CNS(=O)(=O)C3CC3)cc2=O)C1.O=C(O)C(F)(F)F`, with -4.96%. As for `CC(C)Cc1cc(CC2(NCc3ccccc3Cl)COC2)no1`, the figure is -7.466%. Then `Cc1ccc(-c2cn[nH]c2C2CCCN(c3ccnc(C)n3)C2)cc1` (stereo not drawn), with -2.431%.

As for `CCC(CC)N1CCC(c2[nH]ncc2S(C)(=O)=O)C1` (stereo not drawn), the “Percent Effect” value is reported as 101.4%.

Take `COc1cc(F)ccc1C(C(=O)O)N(C)CCN1CCCC1` (stereo not drawn): the “Percent Effect” value is -2.761%.

Consider `CC(C)(C(=O)NCCCC(N)=O)c1cccc(Br)c1`, for which the “Percent Effect” value is recorded as 6.793%. As for `Cc1cc(N(C)C)cc(C2CCN(S(=O)(=O)c3cccs3)C2)n1` (stereo not drawn), the figure is 93.47%; as for `O=C(CCn1cncn1)N1C[C@H]2CC[C@@H]1CN(Cc1cccnc1)C2`, 2.407%.

In the case of `Cn1cc(Nc2cccc(C(=O)N(CC(N)=O)C3CCCC3)c2)cn1`, the “Percent Effect” value is 6.719%. Then `CN1CCOCC12CCN(C(=O)C1CCC1)CC2.O=C(O)C(F)(F)F`, with 137.1%. As for `O=C(C1CC(F)(F)C1)N1C[C@@H]2CN(CC3CC3)CCO[C@@H]2C1.O=C(O)C(F)(F)F`, the figure is 110.9%. Regarding `CCn1ccnc1CN1CCC(Oc2ccccc2F)(C(=O)O)CC1`, the “Percent Effect” value was -0.1414%. Take `CCn1ccnc1CN(C)Cc1nc(CCC(C)C)no1`: the “Percent Effect” value came out at -3.993%. Then `CNc1nc2c(c(C(=O)N3CCCC3)n1)CN(C(=O)CCSC)CC2`, with 109.5%; and `CN(C)C(=O)N1CCN(CCCc2ccccc2)[C@H]2CS(=O)(=O)C[C@H]21`, with -9.893%. As for `O=C(NCCN1CCCCCC1=O)c1ccn(-c2ccc(F)cc2)n1`, the figure is 0.8221%; as for `COc1cccc([C@H]2CN(C(=O)c3cc(C)on3)C[C@@H]2N)c1`, -12.5%; as for `CCS(=O)(=O)N1CC(c2nc(-c3ccsc3)no2)C1`, -8.132%. As for `CCc1cnc(N2CCc3ncnc(N4CCN(C)CC4)c3CC2)nc1.O=C(O)C(F)(F)F`, the figure is -0.8279%.

For the molecule `Cc1nc(CN2CC(CCCc3ccccn3)(C(=O)N(C)C)C2)co1`, the “Percent Effect” value is on record as 55.58%. As for `Cc1cc(C2CCCN(CCCS(N)(=O)=O)C2)n[nH]1` (stereo not drawn), the figure is 116%; as for `O=C(C1COCCO1)N1CCN(CC(F)(F)F)c2ccccc21` (stereo not drawn), 122.9%. Then `CCC1CN(C(=O)c2cnc(-c3ccccc3)s2)CCO1` (stereo not drawn), with -14.04%; and `CC(C(=O)N1CCN(c2cnccn2)CC1)n1cncn1` (stereo not drawn), with -0.9189%; and `Cl.NCCC(=O)Nc1ccc(-c2ccccc2)cc1`, with 116.3%. As for `CCOc1cc(C(=O)N(C)C)ccc1NC(=O)c1ccsc1`, the figure is -5.987%; as for `O=C(NCCCO)Nc1cccc(Cl)c1F`, -20.85%.

Regarding `Cc1ccc(Nc2nccc(C3CCN(C(=O)CO)C3)n2)nc1` (stereo not drawn), the “Percent Effect” value is on record as 147.3%. For `CN(C(=O)NCc1ccncc1)C1CCN(c2ccccc2)C1=O` (stereo not drawn), the “Percent Effect” value stood at -1.353%. Then `CCOc1ccccc1OCCN(C)Cc1nccn1C`, with 8.395%; and `CC(=O)N(Cc1noc(C2CC2)n1)C1CCN(Cc2ccccc2)C1` (stereo not drawn), with 96.7%; and `OCCOc1ccc(NCc2cccnc2)cn1`, with 7.993%. Then `O=C(CN1CC(n2cccn2)C1)NCCc1ccc(F)cc1`, with 97.63%; and `O=C(CN1CCN(c2ccnc3c(F)ccc(F)c23)CC1)NC1CC1`, with -1.102%. Regarding `O=C(Cc1cccc(F)c1)N1CCCCC1c1ccn2ccnc2n1` (stereo not drawn), the “Percent Effect” value is given as 7.751%. In the case of `O=C(CCSc1ccc(F)cc1)N1CCN(c2cnccn2)CC1`, the “Percent Effect” value was -10.65%. Then `NC(=O)CCn1ccc(NC(=O)C2(c3ccc(F)cc3)CCC2)n1`, with -29.44%; and `CNc1cc(C)nc(-c2cc(NC)nc3[nH]ccc23)n1`, with 82.65%.

Turning to `COC(=O)N1CCN(Cc2ccccc2Cl)CC1`, the “Percent Effect” value is recorded as 0.9968%. In the case of `CCNC(=O)NC(=O)CSC(C)c1c(F)cccc1F` (stereo not drawn), the “Percent Effect” value is recorded as 4.576%. As for `O=C(O)C(F)(F)F.O=C(O)C(F)(F)F.c1ccc(CN2CCCn3nnc(COc4ccccn4)c3C2)nc1`, the figure is -12.56%; as for `Cc1nc(CN2CCc3ncnc(-c4ccccc4)c3CC2)cs1.O=C(O)C(F)(F)F`, -8.271%; as for `Cc1cc(CN2CCN(CC3CC3)[C@@H]3CS(=O)(=O)C[C@@H]32)ccc1F`, 0.5835%. As for `COc1cccc(N2CCN(C(=O)C(O)CC(C)C)CC2=O)c1` (stereo not drawn), the figure is 12.91%; as for `Cn1c(CS(=O)(=O)Cc2ccc(Cl)cc2)cc(=O)n(C)c1=O`, 5.826%; as for `CCn1ccnc1CNCC(c1ccc(C)s1)N1CCOCC1` (stereo not drawn), 53.4%. As to `O=C(COc1cccc(Br)c1)N1CCOCC1c1ncon1` (stereo not drawn), the “Percent Effect” value is listed as -1.613%. For `CCc1cnc(C)nc1N1CCN(Cc2ccc(-c3cc[nH]n3)o2)CC1`, the “Percent Effect” value is -14.59%. As for `O=C1NCCCCC1NCc1csc(-c2ccsc2)n1` (stereo not drawn), the figure is -2.584%. As for `Cc1cnc(N2CCC3(CCC(C(=O)NC(C)C)C3)CC2)nc1.O=C(O)C(F)(F)F` (stereo not drawn), the figure is -24.15%; as for `CC(=O)N1CCC2(CC1)CN(C(C)C)c1ccc(F)cc12`, 93.83%; as for `CCn1ccnc1CN1CCCN(C(=O)c2cnc(C)cn2)CC1`, 120.4%. As for `CCc1nc(C2CCCN2C(=O)c2cc(C3CC3)[nH]n2)no1` (stereo not drawn), the figure is -2.923%; as for `Clc1cccc(C(NCc2ncc[nH]2)c2ccccn2)c1` (stereo not drawn), 3.902%; as for `Cc1cc(NC(=O)CN(C)C2CCCN(c3cccnn3)C2)on1` (stereo not drawn), 99.52%.

On to `CCc1ccc(C2CCCCCN2Cc2nc(CCOC)no2)o1` (stereo not drawn), for which the “Percent Effect” value is -5.886%. As for `COc1cc(OC)cc(N2CCC(NCc3cc[nH]n3)C2)c1` (stereo not drawn), the figure is -8.563%.

Consider `Cc1nccn1CCCC(=O)N1CCCC(c2noc(C(C)C)n2)C1` (stereo not drawn), for which the “Percent Effect” value was found to be 94.02%. As for `Cc1cc(C)n(CC2CN(Cc3noc(C)n3)CCO2)n1` (stereo not drawn), the figure is 98.99%; as for `O=C(c1cccnc1)N1Cc2[nH]nc(COCCO)c2C1`, -11.56%. As for `CCOC(C)c1noc(CN2CCNCC2)n1` (stereo not drawn), the figure is -2.697%; as for `CC(C)C(C)(C#N)NC(=O)Cn1cc(C(N)=O)c(-c2ccccc2)n1` (stereo not drawn), 12.8%; as for `CC(C)C(=O)N1CCCC12CCCN(C(=O)c1ccno1)C2` (stereo not drawn), -3.277%.

Consider `O=C(Cn1cc(C(=O)O)ccc1=O)Nc1ccc(Cl)cc1F`, for which the “Percent Effect” value worked out at 21.2%. Then `Cc1cc(C)n(CC2CCCCN2C(=O)c2ccc(C(N)=O)cc2)n1` (stereo not drawn), with 111.1%; and `CCN(CC)c1ccc2ccc(C(=O)N(CCOC)CCOC)cn12.O=C(O)C(F)(F)F`, with 4.611%; and `Cc1cccc(CS(=O)(=O)c2nnc([C@@H](N)Cc3ccccc3)o2)c1.Cl`, with 119.9%.

As for `O=C(NC[C@H]1OC[C@@H]2CN(Cc3ccco3)CC[C@@H]21)c1cccnc1.O=C(O)C(F)(F)F.O=C(O)C(F)(F)F`, the “Percent Effect” value is 98.92%. Then `CC(C)NC(=O)[C@H]1C[C@@H]2[C@@H](C1)OCCN2Cc1cccs1.O=C(O)C(F)(F)F`, with -8.796%.
